# Source: PubChem BioAssay
# In the library only some 21% were active in any assay of this set; here they are far more common.
# TDP1 cell noCPT – qHTS for Inhibitors of human tyrosyl-DNA phosphodiesterase 1 (TDP1): qHTS in cells in absence of CPT; AID 686978, 2013; DT40 Tdp1-/- hTDP1 cells, no CPT, ATP luminescence, 48 h; Potency, µM (titrated, usually from 46.2 µM), actives largely listed as inhibitors; 420,000 tested, 15% active; also: nearly all actives have a fitted effect of over 55% in size
#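 Growth kinetics read by CellTiter-Glo luminescence after ≥48 hr at 37 °C. Cells: DT40 Tdp1-/- stably carrying human TDP1, 400 per well, compound exposure in the absence of CPT (DMSO vehicle).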
# DT40 TDP1 CPT – DT40-hTDP1 cell growth loss with CPT | chicken DT40 Tdp1-/-;hTDP1 cells + 20 nM CPT, ATP luminescence, 48 h | 420,000 tested, 12% active | AID 686979 | Potency, µM (series often up to 46.2 µM), actives largely listed as inhibitors; also: nearly all actives have a fitted effect of over 55% in size
#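 Chicken DT40 Tdp1-/- cells stably complemented with human TDP1 were seeded at 400 cells/well in medium containing 20 nM camptothecin, exposed to pin-transferred compounds, and grown at 37 °C for at least 48 hr. Viability was read as ATP luminescence.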
# ELG1 DNA repair – blocks ELG1-dependent DNA repair in HEK293T cells | HEK293T ELG1-luciferase reporter, luminescence, 16 h; DNA damage induced by 5-fluorouridine | Potency, µM (top dose mostly 46.1 µM), hits mostly inhibitors | 330,000 tested, 2.3% active | AID 504467; also: nearly all actives have a fitted effect of over 55% in size
#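 Luminescence from the luciferase reporter, measured 30 min after ONE-Glo reagent at room temperature, was the read-out. Beforehand, 2,000 cells per well were exposed for 16 hr at 37 °C to 5-fluorouridine together with compound or vehicle.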
# Gal4-VP16 FLuc – Gal4-VP16 reporter inhibition counter-screen. Drosophila S2 Gal4-VP16 UAS-luciferase, luminescence, 20 h. 310,000 tested, 3.5% active. AID 2546. Potency, µM (highest dose often 53.6 µM), most hits filed as inhibitors;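 also: Gal4-VP16 expression switched on by copper sulfate through the metallothionein promoter; nearly all actives have a fitted effect of over 50% in size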
# RORg inh – ROR gamma (mouse) transcription inhibition. Drosophila S2 Gal4-RORgamma UAS-luciferase reporter, 20 h. P51450. AID 2551. 310,000 tested, 5.4% active. Potency, µM (top dose mostly 53.6 µM), actives largely listed as inhibitors; also: nearly all actives have a fitted effect of over 60% in size
# Target sequence (P51450 whole entry, looked up, the tested form may be a part): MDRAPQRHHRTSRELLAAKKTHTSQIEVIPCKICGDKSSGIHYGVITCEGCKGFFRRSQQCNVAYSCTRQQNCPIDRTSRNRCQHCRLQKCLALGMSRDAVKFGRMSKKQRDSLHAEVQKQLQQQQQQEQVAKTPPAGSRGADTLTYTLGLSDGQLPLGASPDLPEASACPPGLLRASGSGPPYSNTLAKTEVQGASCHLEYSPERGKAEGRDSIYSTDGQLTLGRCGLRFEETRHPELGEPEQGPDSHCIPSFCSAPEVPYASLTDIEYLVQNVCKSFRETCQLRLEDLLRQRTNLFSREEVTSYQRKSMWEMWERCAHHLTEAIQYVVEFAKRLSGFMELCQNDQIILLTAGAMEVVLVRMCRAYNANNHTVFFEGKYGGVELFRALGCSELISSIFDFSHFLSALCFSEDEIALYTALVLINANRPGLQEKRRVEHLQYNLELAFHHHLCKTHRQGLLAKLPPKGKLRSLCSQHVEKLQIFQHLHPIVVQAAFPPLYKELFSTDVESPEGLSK
#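 Luminescence from a UAS-regulated Photinus luciferase reporter in stably transfected Drosophila Schneider cells is measured; decreased signal marks ROR gamma inhibition. Fusion expression is induced by 700 uM copper sulfate for 20 hr.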
# IL1B secr inh – blocks inflammasome-driven IL-1 beta release; THP-1 LPS/ATP IL-1B secretion, AlphaLISA, 16 h; stronger effect = lower value; 360,000 tested, 4.7% active; AID 743279; activity change, % at 57.5 µM; in the data active = activity change below about -50%; inconclusive = mostly about -30% to -49%
#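 THP-1 cells pretreated 1 hr with compounds (up to 57.5 uM final), then stimulated with LPS (250 ng/mL final) plus ATP (1.25 mM final); secreted IL-1B measured by AlphaLISA after 16 hr, decreased signal indicating inhibition.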
# A number is an active result; - = inactive; ? = inconclusive; . = no result shown; [ ] = remark or other dose. Unless noted, calls follow the shape of the dose curve; as a rule, active = well fitted curve in the direction sought with a large enough effect; inconclusive = small, poorly fitted or top-dose-only effect, or another doubt; inactive = no such curve, though single readings can be large; an effect the other way counts as inactive or inconclusive.
SMILES,TDP1 cell noCPT,DT40 TDP1 CPT,ELG1 DNA repair,Gal4-VP16 FLuc,RORg inh,IL1B secr inh
Cc1ccc(-n2cc(C(=O)c3ccc4ccccc4c3O)cn2)cc1,-,-,-,-,-,-
O=C(NC1CCN(Cc2ccccc2)CC1)c1cccc(Br)c1,?,16µM,-,-,-,-
COc1cc2c(cc1OC)CN(c1nc(CN3CCOCC3)nc3sc4c(c13)CCC(C)C4)CC2 (stereo not drawn),14.6µM,11.6µM,7.31µM,?,11.2µM,-67.7
COc1ccccc1N(C)S(=O)(=O)c1ccc(C(=O)NCC(C)C)cc1,?,-,?,-,?,-
COc1cc(/C=C2\SC(=O)N(Cc3ccc(Cl)cc3)C2=O)cc([N+](=O)[O-])c1O,23.1µM,?,?,-[10 µM],-,-
NS(=O)(=O)c1ccc(NC(=S)NCCc2ccccc2)cc1,?,-,?,-,-,-
Cc1ccc(OCC(=O)N/N=C\c2ccc(-c3cccc(C(=O)O)c3)o2)c(C)c1,-,-,?,-,-,-
O=C1CC(Sc2ccc(Cl)cc2)C(=O)N1Cc1ccncc1 (stereo not drawn),18µM,23µM,-,?,-,-
Cc1c(C(C)CCCO)oc(=O)c2c1Oc1c(C)c(C(C)C[C@H](C)O)oc(=O)c1C2 (stereo partly drawn),?,?,-,.,.,-
CCOC(=O)/C(=N\NC(=O)c1ccccc1)c1ccccc1,-,-,-,-,-,-
O=C(CSc1nc(-c2cccs2)nc2cc(=O)[nH]n12)Nc1ccccc1Cl,?,-,.,.,.,.
CC(=O)Cc1nsc(NC(=O)c2ccco2)n1,?,-,-,-,-,-
[O-][n+]1c2ccccc2c2n1CCCN=C2c1ccc(Cl)cc1,-,?,?,.,.,-
COc1cc2oc(=O)c(CC(=O)N3CCCCC3)c(C)c2cc1Cl,-,-,.,.,.,.
CCOC(=O)C1CCCN(C(=O)c2sc(-c3ccccc3)nc2C)CC1 (stereo not drawn),15µM,?,.,.,.,-
CC1CCC(NC(=O)c2ccc(CS(=O)(=O)c3c(Cl)cccc3Cl)o2)CC1 (stereo not drawn),?,15µM,.,.,.,.
Cc1sc(NC(=O)C2C3CCC(C3)C2C(=O)O)c(C(N)=O)c1-c1ccc(C(C)(C)C)cc1 (stereo not drawn),12µM,?,-,-,?,-
O=C1Nc2ccccc2CN2C(=O)c3cc(Cl)ccc3NC(=O)C12 (stereo not drawn),-,-,.,.,.,-
Cc1ccc(S(=O)(=O)Nc2cc3c4c(c2)CCC(=O)N4CCC3)cc1,20.6µM,?,?,.,.,-
O=C(c1cccs1)N1CCCC(c2nc3c(nnn3Cc3ccccc3Cl)c(=O)[nH]2)C1 (stereo not drawn),29µM,?,-,-,?,-
COc1ccccc1C(=O)NC1(C(F)(F)F)C(=O)Nc2c1c(=O)[nH]c(=O)n2CCc1ccccc1 (stereo not drawn),-,-,.,.,.,.
Cc1cc(F)ccc1NC(=O)CCSc1nc(-c2ccco2)cc(C(F)(F)F)n1,-,-,.,.,.,.
COc1ccc(-c2nn(-c3ccccc3)cc2C(=O)N(C)C)cc1,-,-,-,-,-,-
CCOC(=O)C(=Cc1c[nH]c2ccc(S(=O)(=O)N(C)C)cc12)C(=O)OCC,16µM,?,-,-,?,-101
Cc1ccccc1-c1nc(CN2CCC(C(=O)NCc3ccco3)CC2)c(C)o1,?,?,-,-,-,-67.1
SMILES,TDP1 cell noCPT,DT40 TDP1 CPT,ELG1 DNA repair,Gal4-VP16 FLuc,RORg inh,IL1B secr inh
COc1ccc(C(=O)c2ccc(OC)c(OC)c2)cc1OC,?,?,-,-,-,-
Cc1nn(-c2ccccc2)nc1-c1nnc(-c2ccc(C(F)(F)F)cc2)o1,-,-,-,-,-,-
CC(C)c1cc(C(=O)NC(C)c2ccccc2)no1 (stereo not drawn),-,-,.,.,.,.
CCc1cccc(NS(=O)(=O)c2ccc3c(c2)NC(=O)C(C)S3)c1 (stereo not drawn),?,21µM,-,?,-,-
CN1CCC(OC(=O)COc2ccc(F)cc2)CC1,-,-,?,-[10 µM],-,-
O=C(Nc1nc2n(n1)C(c1ccccc1)C=C(c1ccccc1)N2)c1ccc(Cl)c([N+](=O)[O-])c1 (stereo not drawn),12µM,12µM,.,.,.,.
Cc1cc(C(=O)N(C)CC(=O)Nc2ccc(Cl)c(C(F)(F)F)c2)no1,16.4µM,-,-,.,.,-
COc1ccc(NC(=O)CSCC(=O)N2CCN(c3cccc(C(F)(F)F)c3)CC2)cc1,14.6µM,?,-,.,.,-
CNC(=S)NNC(=O)CNc1ccc(C)c(Cl)c1,-,-,-,13µM,5.6µM,-
O=C(NCCN1CCC(n2c(=O)[nH]c3ccccc32)CC1)c1cccs1,-,-,.,.,.,-
Cc1nnc(C)n1/N=C/c1cc2ccccc2nc1Cl,2.9µM,2.6µM,-,-,-,-
CC(=O)N1CCc2cc(S(=O)(=O)NC(Cc3ccccc3)C(=O)Nc3ccc(C)cc3C)ccc21 (stereo not drawn),-,?,.,.,.,.
Cc1nn2c(=O)cc(COC(=O)C(c3ccccc3)c3ccccc3)nc2s1,-,?,.,.,.,.
Cc1ccc(-c2csc3n[nH]c(=S)n23)cc1,-,-,-,8.91µM,2.51µM,-
COc1ccc(Cl)cc1NC(=O)Cn1c(=O)oc2cc(S(=O)(=O)N3CCCCCC3)ccc21,16µM,?,.,.,.,.
O=C(Nc1nc2c(F)cc(F)cc2s1)c1ccco1,-,-,?,?,-,-
Cc1c(NC(=O)C(C)OC(=O)c2ncc(Cl)c(Cl)c2Cl)c(=O)n(-c2ccccc2)n1C (stereo not drawn),-,-,-,.,.,-72
COc1cccc(-c2nc(C(=O)NCCCN3CCOCC3)cc3c2[nH]c2ccccc23)c1,8.2µM,9.2µM,?,-,-,-64
CCOc1ccc(CCN2CN(C3CCCCC3)CNC2=S)cc1OCC,18µM,?,-,8.9µM,2.8µM,-
CCC1CCCCN1C(=O)Cn1c(C(=O)OC)cc2ccsc21 (stereo not drawn),-,-,-,-,-,-
COc1ccc(/C(N)=N/OC(=O)Cc2ccc(OC)c(OC)c2)cc1,?,?,-,?,-,-77.8
Cc1ccccc1NC(=O)CSc1ccc(-c2ccccn2)nn1,?,?,-,-,-,-
CC/C(=C\C(=O)c1ccncc1)Nc1ccc(O)cc1,21µM,?,?,?,-,?
CC(=O)C[C@@H]1SC[C@H](c2ccccc2)N1S(=O)(=O)c1ccc(C)cc1,15µM,15µM,.,.,.,-
